Experimental data: PubChem BioAssay (NCATS)
Where “and” joins values, the source holds several entries; their conditions need not be identical. Identical values can stand only once. Records with an inconclusive call do not appear. Calls of active or inactive are those of the source. Unless noted, the call rests on the fitted dose curve; in most records, active means well fitted curve in the direction sought with a large enough effect; inconclusive means small, poorly fitted or top-dose-only effect, or another doubt; inactive means no such curve, though single readings can be large; an effect the other way counts as inactive or inconclusive.

What was measured:
[1] = Primary qHTS for inhibitors of nuclear receptor binding SET domain protein 2 (NSD2) in an isogenic RCH-ACV NSD2 p.E1099K mutant (9B) (AID 1645876); further: nearly all actives have a fitted effect of over 70% in size; further: potency means the concentration at half of the fitted maximal effect
[2] = target: Glutathione peroxidase 1 (Homo sapiens) (UniProt P07203); assay: Primary qHTS Assay for Inhibitors of Recombinant Selenoprotein Glutathione Peroxidase 1 (GPX1) (AID 1845191); further: nearly all actives have a fitted effect of over 65% in size
Glutathione peroxidase 1 (Homo sapiens), sequence (P07203 whole entry, looked up): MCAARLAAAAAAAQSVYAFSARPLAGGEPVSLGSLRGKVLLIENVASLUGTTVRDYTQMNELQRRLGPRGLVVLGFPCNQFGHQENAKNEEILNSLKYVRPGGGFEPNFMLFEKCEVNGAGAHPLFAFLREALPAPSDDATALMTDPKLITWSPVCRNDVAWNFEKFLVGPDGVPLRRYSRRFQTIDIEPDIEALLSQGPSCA
How it was run: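 Recombinant GPX1 (10 nM final) was preincubated with compound for 30 min at room temperature, then reacted with 1 mM GSH, 0.5 mM CHP, 0.5 mM NADPH and 100 nM glutathione reductase; NADPH fluorescence (340/450 nm) was read at 0 and 15 min.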

[3] = qHTS drug screen for cell cycle checkpoint inhibitors in PARPi-resistant BRCA-mutant ovarian cancer cell lines. (AID 1963452; calls by dose curve; further: potency means the concentration at half of the fitted maximal effect); settings: PEO1/OlaR viability, CellTiter-Glo luminescence, 96 h; for Z-AUC: stronger effect = lower value
How it was run: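 PEO1, PEO4 and PEO1/OlaR ovarian cancer cells, 600 per well, exposed 96 h at 37C to a dilution series. Viability read by CellTiter-Glo luminescence, normalized to DMSO and empty wells; activity summarized as Z-AUC.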

[4] = qHTS Assay for Lipid Storage Modulators (AID 1519; calls by dose curve; on activity change, negative = inhibition: on the % scale 0 is the no-effect control and ±100 the full control effect); settings: Drosophila S3 cells, BODIPY lipid droplet/cell ratio, laser cytometry, cells loaded with oleic acid; for activity change, negative = inhibition: at 57.5 µM (top of the series)
How it was run: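 Cells seeded at 5,000 per well were treated with compounds over a concentration series and loaded with oleic acid (400 uM, as added). Lipid droplet fluorescence (488 nm excitation, 500-530 nm channel) was read by laser-scanning cytometry and normalized to 20 uM Triacsin C.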

[5] = target: DNA repair nuclease/redox regulator APEX1 (Homo sapiens) (UniProt P27695); assay: qHTS Validation Assay for Inhibitors of the Human Apurinic/apyrimidinic Endonuclease 1 (APE1) (AID 1705; further: potency means the concentration at half of the fitted maximal effect;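 on activity change, negative = inhibition: TAMRA fluorescence gain over two minutes as APE1 cuts a quenched THF abasic duplex; on the % scale 0 is the no-effect control and ±100 the full control effect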)
DNA repair nuclease/redox regulator APEX1 (Homo sapiens), sequence (P27695 whole entry, looked up): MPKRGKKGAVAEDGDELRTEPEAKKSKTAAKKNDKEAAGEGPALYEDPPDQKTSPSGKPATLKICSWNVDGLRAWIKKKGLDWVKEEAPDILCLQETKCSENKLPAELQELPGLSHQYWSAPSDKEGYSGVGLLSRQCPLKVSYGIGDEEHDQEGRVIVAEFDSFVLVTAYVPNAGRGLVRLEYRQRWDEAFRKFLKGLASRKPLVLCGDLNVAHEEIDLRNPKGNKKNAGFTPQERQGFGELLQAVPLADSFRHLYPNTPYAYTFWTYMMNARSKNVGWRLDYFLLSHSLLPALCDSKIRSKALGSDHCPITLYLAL
How it was run: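 Activity read as rising fluorescence (598 nm emission, 525 nm excitation) from incision of a TAMRA/BHQ-2 duplex carrying a THF abasic site (50 nM). Compound and enzyme sat 15 min at RT before substrate start; signal change between first and third 60-s reads.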

[6] = Counterscreen for APE1 Inhibitors: Fluorescent Dye Displacement Validation Assay (AID 1707); further: potency means the concentration at half of the fitted maximal effect;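 on activity change, negative = inhibition: plate controls were ThO with dsDNA and no compound for no effect and ThO without dsDNA for full effect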
How it was run: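 Assay buffer: Tris-HCl pH7.5 with 50mM NaCl, 2 mM MgCl2, 0.01% Tween-20. Dye 250 nM, duplex 50 nM final. Readout: decrease in ThO endpoint fluorescence, 480 nm excitation, 540 nm emission.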

[7] = target: ATP-dependent DNA helicase Q1 (Homo sapiens) (UniProt P46063); assay: qHTS Validation Assay for Inhibitors of RecQ-Like Dna Helicase 1 (RECQ1) (AID 2353); further: potency means the concentration at half of the fitted maximal effect;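 on activity change, negative = inhibition: plate controls were DMSO vehicle for no effect and enzyme-free control for full effect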
ATP-dependent DNA helicase Q1 (Homo sapiens), sequence (P46063 whole entry, looked up): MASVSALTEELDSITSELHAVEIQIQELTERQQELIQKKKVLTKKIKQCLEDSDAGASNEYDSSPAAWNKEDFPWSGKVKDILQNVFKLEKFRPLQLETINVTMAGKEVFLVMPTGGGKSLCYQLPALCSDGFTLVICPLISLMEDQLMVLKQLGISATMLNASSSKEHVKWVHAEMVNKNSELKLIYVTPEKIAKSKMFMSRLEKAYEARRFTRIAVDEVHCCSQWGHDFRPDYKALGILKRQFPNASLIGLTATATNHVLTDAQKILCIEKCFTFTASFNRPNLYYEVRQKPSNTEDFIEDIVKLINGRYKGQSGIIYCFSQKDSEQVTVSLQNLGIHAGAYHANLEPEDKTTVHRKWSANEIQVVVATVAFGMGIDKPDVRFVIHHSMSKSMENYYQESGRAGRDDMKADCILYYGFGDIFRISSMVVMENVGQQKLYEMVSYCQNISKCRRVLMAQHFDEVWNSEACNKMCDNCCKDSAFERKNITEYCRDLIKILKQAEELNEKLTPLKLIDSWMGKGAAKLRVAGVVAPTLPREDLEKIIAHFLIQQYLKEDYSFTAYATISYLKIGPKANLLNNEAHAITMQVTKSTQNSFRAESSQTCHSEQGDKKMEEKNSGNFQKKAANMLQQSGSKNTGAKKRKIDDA
How it was run: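 50 nM RECQ1T1 preincubated 15 min with compound in Tris pH 8.0 buffer with MgCl2, DTT, Tween-20 and 2.5 ug/ml poly(dI-dC); started with 200 nM TAMRA/BHQ-2 forked duplex and 2 mM ATP. Unwinding read as fluorescence (525/598 nm), two reads 2 h apart.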

[8] = Validation screen for small molecules that induce DNA re-replication in MCF 10A normal breast cells (AID 463097); further: 0% is about no effect; nearly all actives have a fitted effect of over 60% in size
How it was run: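 Read-out is Hoechst total nuclear intensity by fluorescence scanning imager, flagging increased high-DNA-content nuclei. Compounds were incubated with MCF 10A cells for 48 hr (37 C, 5% CO2) before 40 min staining.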

[9] = Quantitative high throughput screen for delayed death inhibitors of the malarial parasite plastid, 96 hour incubation (AID 488745); further: on the % scale 0 is the no-effect control and ±100 the full control effect; nearly all actives have a fitted effect of over 70% in size
How it was run: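 Luciferase-expressing P. falciparum in erythrocytes (2% hematocrit, 0.1% parasitemia) incubated with compound for 96 h at 37 C, 5% CO2, in RPMI 1640 with 0.5% Albumax. Growth inhibition read as decreased luminescence.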

[10] = Quantitative high throughput screen for delayed death inhibitors of the malarial parasite plastid, 48 hour incubation (AID 488752); further: on the % scale 0 is the no-effect control and ±100 the full control effect; nearly all actives have a fitted effect of over 65% in size
How it was run: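 Erythrocytes infected with firefly luciferase-expressing P. falciparum (2% hematocrit, 0.1% parasitemia) cultured with compound for 48 h at 37 C, 5% CO2, in RPMI 1640/0.5% Albumax. Growth inhibition read as loss of luminescence.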

[11] = target: Transient receptor potential cation channel subfamily V member 1 (Homo sapiens) (UniProt Q8NER1); assay: HTS Assay for Compounds that Act as Enhancers of the Vanilloid Receptor 1 (AID 488979); further: 0% is about no effect
Transient receptor potential cation channel subfamily V member 1 (Homo sapiens), sequence (Q8NER1 whole entry, looked up): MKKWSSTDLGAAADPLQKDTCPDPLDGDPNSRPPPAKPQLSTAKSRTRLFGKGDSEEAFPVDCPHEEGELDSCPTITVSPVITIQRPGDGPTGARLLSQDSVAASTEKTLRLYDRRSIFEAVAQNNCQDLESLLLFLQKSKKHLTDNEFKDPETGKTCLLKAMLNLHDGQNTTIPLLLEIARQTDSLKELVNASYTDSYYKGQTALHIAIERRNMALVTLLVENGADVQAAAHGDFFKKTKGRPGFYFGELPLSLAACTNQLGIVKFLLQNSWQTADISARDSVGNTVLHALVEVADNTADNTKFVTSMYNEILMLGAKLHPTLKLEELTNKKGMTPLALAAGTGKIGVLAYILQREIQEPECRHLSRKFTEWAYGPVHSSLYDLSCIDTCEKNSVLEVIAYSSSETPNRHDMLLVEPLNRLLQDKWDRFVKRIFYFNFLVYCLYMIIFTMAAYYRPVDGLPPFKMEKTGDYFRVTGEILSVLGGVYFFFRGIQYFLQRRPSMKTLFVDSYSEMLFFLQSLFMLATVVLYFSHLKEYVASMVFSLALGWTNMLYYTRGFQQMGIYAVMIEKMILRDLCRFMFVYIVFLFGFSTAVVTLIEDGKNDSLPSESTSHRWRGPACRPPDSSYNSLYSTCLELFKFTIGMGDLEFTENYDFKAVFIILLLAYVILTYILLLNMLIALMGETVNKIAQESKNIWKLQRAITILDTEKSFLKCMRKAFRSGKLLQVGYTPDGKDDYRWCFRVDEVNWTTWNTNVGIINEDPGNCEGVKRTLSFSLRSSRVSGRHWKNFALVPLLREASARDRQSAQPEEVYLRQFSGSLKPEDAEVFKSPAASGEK
How it was run: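 TRPV1-expressing cells loaded with Fluo-8 calcium dye; compounds added and calcium influx read kinetically for 3 min (agonist phase), then capsaicin at EC20 added and read 2 min more for enhancement. Fluorescence ex 480/em 520 nm.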

[12] = target: Thyrotropin-releasing hormone receptor (Homo sapiens) (UniProt P34981); assay: qHTS for Small Molecule Agonists and Allosteric Enhancers of Human TRH Receptor: Validation Screen for Agonists (AID 493127;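 active means calcium activation more than 3 SD above the typical response in the agonist read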; further: 0% is about no effect); settings: TRH receptor agonist cell assay; at 2 µM; stronger effect = higher value
Thyrotropin-releasing hormone receptor (Homo sapiens), sequence (P34981 whole entry, looked up): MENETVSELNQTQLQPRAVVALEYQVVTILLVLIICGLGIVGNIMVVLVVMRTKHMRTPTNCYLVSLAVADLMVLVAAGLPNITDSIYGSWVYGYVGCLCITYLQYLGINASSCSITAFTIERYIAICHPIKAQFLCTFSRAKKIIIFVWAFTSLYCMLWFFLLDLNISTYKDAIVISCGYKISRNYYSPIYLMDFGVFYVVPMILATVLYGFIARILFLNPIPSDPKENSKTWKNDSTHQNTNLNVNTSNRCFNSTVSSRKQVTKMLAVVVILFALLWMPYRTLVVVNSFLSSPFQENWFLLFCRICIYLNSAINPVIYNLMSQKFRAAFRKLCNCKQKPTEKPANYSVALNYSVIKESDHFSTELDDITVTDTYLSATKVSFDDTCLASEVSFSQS
How it was run: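 TRHR cells loaded with fluo-8 calcium dye; FDSS kinetic fluorescence (Ex 480/Em 530) read at 1 s/cycle after 23 nL compound addition. Agonist-mode calcium response recorded before the 10 nM TRH (EC20) addition.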

[13] = target: Galactokinase (Homo sapiens) (UniProt P51570); assay: qHTS Validation Assay for Inhibitors of Human Galactokinase (GALK) (AID 493189); further: 0% is about no effect
Galactokinase (Homo sapiens), sequence (P51570 whole entry, looked up): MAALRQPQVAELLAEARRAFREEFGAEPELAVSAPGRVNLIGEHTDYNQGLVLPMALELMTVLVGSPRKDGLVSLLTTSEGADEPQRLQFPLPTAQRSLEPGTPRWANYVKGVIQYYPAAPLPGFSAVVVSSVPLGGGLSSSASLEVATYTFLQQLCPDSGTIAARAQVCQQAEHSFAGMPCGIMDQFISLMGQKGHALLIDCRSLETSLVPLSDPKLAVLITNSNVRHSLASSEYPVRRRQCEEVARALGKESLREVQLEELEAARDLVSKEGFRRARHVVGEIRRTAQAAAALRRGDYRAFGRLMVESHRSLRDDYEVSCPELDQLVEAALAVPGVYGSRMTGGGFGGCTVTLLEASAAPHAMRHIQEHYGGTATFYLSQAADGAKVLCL
How it was run: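 Inhibition was measured as remaining ATP, detected by luciferase luminescence after a 1 h room-temperature reaction. Final conditions: 5 nM GALK, 100 uM galactose, 35 uM ATP, pH 8.0 HEPES buffer.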

[14] = Validation screen for small molecules that induce DNA re-replication in SW480 colon adenocarcinoma cells (AID 504364); further: 0% is about no effect
How it was run: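 SW480 cells (250/well) exposed 48 h at 37 C, 5% CO2, then Hoechst-stained 40 min. Nuclear DNA content imaged by fluorescence scanning (405 nm excitation, 500-530 nm emission); re-replication scored as increased nuclei with elevated intensity.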

[15] = target: Voltage-gated inwardly rectifying potassium channel KCNH2 (Homo sapiens) (UniProt Q12809); assay: qHTS Assay for Small Molecule Inhibitors of the Human hERG Channel Activity (AID 588834);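 further: top concentration of the series differs between compounds; on the % scale 0 is the no-effect control and ±100 the full control effect; lower thallium flux fluorescence means stronger hERG block; nearly all actives have a fitted effect of over 50% in size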
Voltage-gated inwardly rectifying potassium channel KCNH2 (Homo sapiens), sequence (Q12809 whole entry, looked up): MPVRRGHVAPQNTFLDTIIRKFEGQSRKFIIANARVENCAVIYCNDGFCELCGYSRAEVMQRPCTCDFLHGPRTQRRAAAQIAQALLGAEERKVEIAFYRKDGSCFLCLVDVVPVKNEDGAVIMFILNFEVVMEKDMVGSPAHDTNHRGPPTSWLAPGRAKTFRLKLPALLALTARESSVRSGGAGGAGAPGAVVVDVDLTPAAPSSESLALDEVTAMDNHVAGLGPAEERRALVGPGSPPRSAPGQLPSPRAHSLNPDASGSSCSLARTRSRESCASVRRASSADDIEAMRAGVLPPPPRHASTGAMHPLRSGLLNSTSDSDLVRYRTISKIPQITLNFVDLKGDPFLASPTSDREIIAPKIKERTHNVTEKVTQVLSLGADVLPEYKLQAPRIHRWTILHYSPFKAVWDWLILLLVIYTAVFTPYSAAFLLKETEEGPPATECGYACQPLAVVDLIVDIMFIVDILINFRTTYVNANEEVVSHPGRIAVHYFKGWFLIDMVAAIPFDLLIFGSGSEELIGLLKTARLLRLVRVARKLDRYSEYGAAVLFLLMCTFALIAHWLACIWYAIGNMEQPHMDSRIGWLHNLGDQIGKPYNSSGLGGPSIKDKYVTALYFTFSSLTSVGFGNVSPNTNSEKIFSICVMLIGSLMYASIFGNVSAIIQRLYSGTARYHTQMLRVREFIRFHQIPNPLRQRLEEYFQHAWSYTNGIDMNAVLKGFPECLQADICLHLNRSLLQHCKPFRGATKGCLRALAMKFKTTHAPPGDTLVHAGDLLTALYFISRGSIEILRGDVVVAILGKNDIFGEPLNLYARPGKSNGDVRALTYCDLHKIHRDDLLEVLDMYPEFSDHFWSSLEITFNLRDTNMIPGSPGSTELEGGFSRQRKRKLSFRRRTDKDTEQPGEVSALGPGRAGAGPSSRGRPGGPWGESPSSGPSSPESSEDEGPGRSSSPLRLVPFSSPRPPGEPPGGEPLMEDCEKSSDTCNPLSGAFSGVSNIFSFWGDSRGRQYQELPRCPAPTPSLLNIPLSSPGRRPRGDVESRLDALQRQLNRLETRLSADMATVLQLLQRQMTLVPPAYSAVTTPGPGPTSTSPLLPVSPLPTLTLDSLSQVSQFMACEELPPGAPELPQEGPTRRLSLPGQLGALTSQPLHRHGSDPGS
How it was run: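 Kinetic FDSS fluorescence; U2OS + hERG BacMam (~100 virus particles/cell); FluxOR Tl+ flux; ~10 min cpd; AC50 (Hill).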

[16] = qHTS for differential inhibitors of proliferation of Plasmodium falciparum line D10 (AID 1877);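 further: parasites grown with compound for 72 h before DNA staining; plate controls were vehicle wells for no effect and reference inhibitor wells for full effect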
[17] = target: M-phase phosphoprotein 8 (Homo sapiens) (UniProt Q99549); assay: qHTS Validation Assay for Inhibitors for MPP8 Chromodomain Interactions with Methylated Histone Tails (AID 488949);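 further: AlphaScreen signal from MPP8 chromodomain bound to biotinylated H3K9me3 peptide; top concentration of the series differs between compounds; on the % scale 0 is the no-effect control and ±100 the full control effect; nearly all actives have a fitted effect of over 55% in size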
M-phase phosphoprotein 8 (Homo sapiens), sequence (Q99549 whole entry, looked up): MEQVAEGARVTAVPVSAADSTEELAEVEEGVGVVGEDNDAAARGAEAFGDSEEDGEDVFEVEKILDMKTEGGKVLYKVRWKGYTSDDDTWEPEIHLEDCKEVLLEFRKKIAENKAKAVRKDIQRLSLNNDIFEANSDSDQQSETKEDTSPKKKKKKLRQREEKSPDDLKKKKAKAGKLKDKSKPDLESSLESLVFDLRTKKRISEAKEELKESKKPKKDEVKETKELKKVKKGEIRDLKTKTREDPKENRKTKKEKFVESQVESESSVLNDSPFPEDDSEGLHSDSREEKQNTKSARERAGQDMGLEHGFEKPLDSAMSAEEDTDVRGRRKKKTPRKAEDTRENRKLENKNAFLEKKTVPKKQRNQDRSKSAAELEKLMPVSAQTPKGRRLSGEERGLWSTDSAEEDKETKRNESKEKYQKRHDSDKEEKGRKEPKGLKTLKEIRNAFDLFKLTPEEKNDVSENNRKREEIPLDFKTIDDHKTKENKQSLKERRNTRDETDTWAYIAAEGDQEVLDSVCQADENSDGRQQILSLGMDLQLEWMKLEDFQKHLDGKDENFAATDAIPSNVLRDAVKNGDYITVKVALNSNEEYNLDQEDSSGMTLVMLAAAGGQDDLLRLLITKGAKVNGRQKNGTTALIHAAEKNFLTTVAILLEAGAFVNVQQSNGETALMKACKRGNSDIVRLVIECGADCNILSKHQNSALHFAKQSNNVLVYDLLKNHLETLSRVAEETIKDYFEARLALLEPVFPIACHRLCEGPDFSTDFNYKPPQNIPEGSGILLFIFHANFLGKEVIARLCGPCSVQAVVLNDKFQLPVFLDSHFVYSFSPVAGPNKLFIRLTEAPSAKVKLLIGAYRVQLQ
How it was run: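 AlphaScreen proximity signal from streptavidin donor and Ni-chelate acceptor beads (10 ug/mL each) reported binding of MPP8 to trimethyl-K9 H3(1-18) peptide, both at 50 nM. The complex formed 30 min before a 30 min compound exposure at room temperature, in PBS pH 7.4.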

[18] = target: Thyrotropin receptor (Homo sapiens) (UniProt P16473); assay: qHTS Assay for Antagonists of the Thyroid Stimulating Hormone Receptor (AID 488980); further: 0% is about no effect
How it was run: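 Inhibition of cAMP raised by EC80 TSH (4 nM final) was read by HTRF, with lysate cAMP competing against cAMP-d2 for cryptate antibody after 30 min at room temperature. The cells were transfected HEK293 held in phosphodiesterase inhibitor RO 20-1724 at 70 uM.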

[19] = measured here: PEO1 parental Z-AUC
[20] = measured here: cell count channel max response
[21] = measured here: lipid channel max response

With `Cc1c(-c2ccc(-c3ccccc3F)cc2)nc2ccc(F)cc2c1C(=O)O` the Potency [1] was 0.105 µM (active), the Potency [2] was “inactive” and the Potency [3] was 2.75 µM (active). For the same compound, the Z-AUC [3, 19] was -1.54 and the Z-AUC ([3]; measured here: PEO4 Z-AUC) was -1.34.
For `OC[C@H]1O[C@@H](S[C@@H]2O[C@H](CO)[C@H](O)[C@H](n3cc(-c4cccc(F)c4)nn3)[C@H]2O)[C@H](O)[C@@H](n2cc(-c3cccc(F)c3)nn2)[C@H]1O`, the Potency [1] was “inactive”, the Potency [2] was “inactive” and the Z-AUC [3] was -0.122 (inactive). For the same compound, the Z-AUC [3, 19] was 0.00215 and the Z-AUC ([3]; measured here: PEO4 Z-AUC) was 0.252.
In the case of `NS(=O)(=O)c1ccc(S(=O)(=O)Nc2cccc3c(Cl)c[nH]c23)cc1`, the Potency [1] is reported as 0.742 µM (active), the Potency [2] is reported as “inactive” and the Z-AUC [3] is reported as -0.956 (inactive). The Z-AUC [3, 19] was -0.0531 and the Z-AUC ([3]; measured here: PEO4 Z-AUC) was -0.727.
In the case of `Cc1cc(C)c2c(c1)[C@@H](N(Cc1cc(C(F)(F)F)cc(C(F)(F)F)c1)c1nnn(C)n1)CCCN2CC1CCC(C(=O)O)CC1` (stereo partly specified), the Potency [1] is reported as “inactive”, the Potency [2] is reported as “inactive” and the Z-AUC [3] is reported as 0.561 (inactive). The Z-AUC [3, 19] was 1.04 and the Z-AUC ([3]; measured here: PEO4 Z-AUC) was 0.634.
With `COc1cccc(-c2c(C)n(Cc3c(F)cccc3C(F)(F)F)c(=O)n(C[C@H](NCCCC(=O)O)c3ccccc3)c2=O)c1F` the Potency [1] was “inactive”, the Potency [2] was “inactive” and the Z-AUC [3] was 1.28 (inactive) and 1.27 (inactive). For the same compound, the Z-AUC [3, 19] was 0.714 and 0.439 and the Z-AUC ([3]; measured here: PEO4 Z-AUC) was 0.863 and 0.647.
With `N.N.N.N.N.N.N.N.N.N.N.N.N.N.O.O.[Cl-].[Cl-].[Cl-].[Cl-].[Cl-].[Cl-].[Ru].[Ru].[Ru]` the activity change, negative = inhibition [4] was 3.46% (inactive), the max response [4, 20] was 40.4% and the max response [4, 21] was 45.1%. For the same compound, the Potency [5] was 35.5 µM (active), the Potency [6] was 20 µM (active) and the Potency [7] was 4.47 µM (active). For the same compound, the outcome [8] was “inactive”, the Potency [9] was “inactive” and the Potency [10] was “inactive”. For the same compound, the outcome [11] was “inactive”, the activation [12] was 1.06% (inactive) and the outcome [13] was “inactive”. The outcome [14] was “inactive” and the Potency [15] was “inactive”.
In the case of `COc1ccc([C@@H](O)[C@@H](C)Oc2ccc([C@H]3O[C@H](c4ccc(O[C@H](C)[C@H](O)c5ccc(OC)c(OC)c5)c(OC)c4)[C@H](C)[C@H]3C)cc2OC)cc1OC`, the Potency [1] is reported as 5.25 µM (active), the Potency [2] is reported as “inactive” and the Z-AUC [3] is reported as -1.98 (inactive). For the same compound, the Z-AUC [3, 19] was -3.67 and the Z-AUC ([3]; measured here: PEO4 Z-AUC) was -2.38.
With `CCN(CC)C(=O)Cc1csc(NS(=O)(=O)c2cccc(Cl)c2C)n1` the Potency [1] was “inactive”, the Potency [2] was “inactive” and the Z-AUC [3] was 0.874 (inactive). The Z-AUC [3, 19] was 0.835 and the Z-AUC ([3]; measured here: PEO4 Z-AUC) was 0.952.
In the case of `FC(F)(F)c1ccccc1-c1nc(NC2CCNCC2)c2ccccc2n1`, the activity change, negative = inhibition [4] is reported as 1.75% (inactive), the max response [4, 20] is reported as 19.6% and the max response [4, 21] is reported as 17.3%.
With `Nc1nc(SCc2ccc([N+](=O)[O-])cc2)c2ncn([C@@H]3O[C@H](CO)[C@H](O)[C@H]3O)c2n1` the activity change, negative = inhibition [4] was -2% (inactive), the max response [4, 20] was -35.2% and the max response [4, 21] was -38%. For the same compound, the Potency [5] was “inactive”, the Potency [6] was “inactive” and the Potency [16] was “inactive”. For the same compound, the Potency [7] was “inactive”, the outcome [8] was “inactive” and the Potency [9] was “inactive”. The Potency [10] was “inactive”, the Potency [17] was “inactive” and the outcome [11] was “inactive”. For the same compound, the outcome [18] was “inactive”, the activation [12] was 0.75% (inactive) and the outcome [13] was “inactive”. The outcome [14] was “inactive”.
With `CCOc1cc(/C=C2/C(=O)N(c3ccccc3)N=C2C)cc(Cl)c1OCC(=O)OC` the Potency [1] was “inactive”, the Potency [2] was “inactive” and the Z-AUC [3] was 1.36 (inactive). The Z-AUC [3, 19] was 1.44 and the Z-AUC ([3]; measured here: PEO4 Z-AUC) was 0.891.
In the case of `CC(C)(O)CS(=O)(=O)Nc1ccc2c(c1)CCN(C(=O)COc1cccnc1)C2`, the Potency [1] is reported as 0.0372 µM (active), the Potency [2] is reported as “inactive” and the Z-AUC [3] is reported as -2.38 (inactive). It also gave a Z-AUC [3, 19] of -2.73 and a Z-AUC ([3]; measured here: PEO4 Z-AUC) of -2.65.
For `Cn1c(=O)c(CCc2ccccc2)nc2cnc(OCc3ccccc3)nc21`, the activity change, negative = inhibition [4] was 2.86% (inactive), the max response [4, 20] was 13.9% and the max response [4, 21] was 15.4%.
